# IDE exosite inh: exo-site inhibitors of human insulin-degrading enzyme; P14735; purified IDE, FL-6b probe fluorescence polarization; active compounds read low; z-score at 20 µM; 6.3% of 17,000 active;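 active means z-score of -3 or lower, meaning strong loss of probe binding signal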;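 further: His-tagged human IDE residues 42-1019 made in E. coli with 30 nM FL-6b probe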
# A number is an active result; n = inactive. Many of the other results were omitted from the sample, so hits are more common in it than they were.
SMILES,IDE exosite inh
Cc1ccccc1S(=O)(=O)N1CCCCN2[C@H](CO)[C@H](c3ccc(-c4cccnc4)cc3)[C@@H]2C1,n
O=C(Cc1ccccc1)N1CC(=O)N2[C@H](CO)[C@H](c3ccc(-c4cccc(F)c4)cc3)[C@@H]2C1,n
COCC(=O)Nc1ccc2c(c1)[C@@H]1C[C@H](CC(=O)N[C@@H](C)c3ccccc3)O[C@@H](CO)[C@@H]1O2,n
CN1[C@H](CO)[C@H]2c3ccccc3N(C(=O)Nc3cc(F)ccc3F)C[C@H]21,n
O=C(c1cnccn1)N1CC(=O)N2[C@H](C1)[C@@H](c1ccc(-c3ccccc3)cc1)[C@@H]2CO,-6.04
O=C(C1CCCCC1)N1CC(=O)N2[C@H](C1)[C@H](c1ccc(-c3cccnc3)cc1)[C@@H]2CO,n
CCC(=O)N1[C@H](CO)[C@H]2c3ccccc3N(C(=O)Nc3ccc(Cl)cc3)C[C@H]21,n
CCC(=O)N1[C@@H](CO)[C@H](c2ccccc2)[C@@H]1CNC(=O)CN1CCOCC1,n
Cc1ccccc1-c1ccc([C@H]2[C@@H](CO)N3CCCCN(C(=O)CN4CCOCC4)C[C@H]23)cc1,-9.9
COc1ccccc1CN1C[C@@H]2N[C@H](C1)C2c1ccc(-c2ccccc2OC)cc1 (stereo not given in full),-10
C/C=C/c1ccc([C@@H]2[C@@H](CN(C(=O)COC)C(C)C)N(C(C)=O)[C@H]2CO)cc1,n
CN1CCCCN2[C@H](CO)[C@@H](c3ccc(-c4ccccc4)cc3)[C@@H]2C1,n
OC[C@@H]1[C@H](c2ccc(-c3ccc(F)cc3)cc2)[C@@H]2CN(Cc3ccncc3)CCCCN12,n
COCCN(C[C@H]1N[C@H](CO)[C@@H]1c1ccccc1)C(=O)NC1CCCC1,n
Cc1ccccc1S(=O)(=O)N1CCCCN2[C@@H](CO)[C@@H](c3ccc(-c4cccnc4)cc3)[C@@H]2C1,-14
Cc1ccccc1-c1ccc([C@H]2[C@@H](CO)N3C(=O)CN(C(=O)c4ccccn4)C[C@@H]23)cc1,-11.5
O=C(Nc1ccccc1F)N1CCCCN2[C@H](C1)[C@H](c1ccc(C#Cc3cccnc3)cc1)[C@@H]2CO,n
O=C(c1cccc(F)c1)N1CC(=O)N2[C@H](CO)[C@@H](c3ccc(C#Cc4ccc(F)cc4)cc3)[C@H]2C1,n
CN(C)CC(=O)N1[C@H](C#N)[C@@H](c2ccc(/C=C/c3ccccc3)cc2)[C@H]1CO,-5.4
COc1ccc(C#Cc2ccc([C@H]3[C@H](CO)N4C(=O)CN(C(C)=O)C[C@@H]34)cc2)cc1,n
COc1ccc(C#Cc2ccc([C@@H]3[C@@H](CO)N4C(=O)CN(C(C)=O)C[C@@H]34)cc2)cc1,n
Cc1noc(C)c1NC(=O)N1C[C@@H](O)COC[C@H]2O[C@@H](CC(=O)NCC3CC3)CC[C@@H]21,n
O=C(NC1CCCC1)N1CC(=O)N2[C@H](CO)[C@@H](c3ccc(-c4cccnc4)cc3)[C@H]2C1,n
C/C=C/c1ccc([C@@H]2[C@@H](CO)N3C(=O)CN(C(=O)c4cnccn4)C[C@@H]23)cc1,n
CN(C)C(=O)c1cccc(-c2ccc([C@@H]3[C@H](CO)N4C(=O)CN(C(=O)C5CC5)C[C@@H]34)cc2)c1,n
SMILES,IDE exosite inh
O=C(c1ccccc1F)N1CC(=O)N2[C@@H](CO)[C@H](c3ccc(-c4cccnc4)cc3)[C@@H]2C1,n
C[C@@H]1CN([C@@H](C)CO)C(=O)c2ccccc2-c2ccccc2CO[C@@H]1CN(C)C(=O)Nc1ccnc(N2CCOCC2)c1,n
N#Cc1cccc(-c2ccc([C@H]3[C@@H](CO)N4CCCCN(C(=O)Nc5cccc(F)c5)C[C@@H]34)cc2)c1,n
O=C(O)C[C@@H]1C=C[C@H](NC(=O)Nc2cc(F)ccc2F)[C@@H](CO)O1,n
COCC(=O)N1CC(=O)N2[C@H](CO)[C@@H](c3ccc(C#Cc4cccc(OC)c4)cc3)[C@@H]2C1,-4.5
COCC(=O)N1CC(=O)N2[C@H](C1)[C@H](c1ccc(C#CC3CCCC3)cc1)[C@@H]2CO,n
O=C(c1ccccc1)N1CC(=O)N2[C@H](C1)[C@@H](c1ccc(-c3ccccc3)cc1)[C@@H]2CO,n
O=C(Nc1cccc(F)c1)N1CCCCN2[C@@H](CO)[C@H](c3ccc(C#Cc4ccccc4)cc3)[C@@H]2C1,-3.53
O=C(c1ccncc1)N1CC(=O)N2[C@H](C1)[C@H](c1ccc(-c3ccccc3F)cc1)[C@@H]2CO,n
CC(C)NC(=O)N1CCCCN2[C@H](C1)[C@H](c1ccc(C#Cc3ccccc3F)cc1)[C@@H]2CO,-9.59
COCC(=O)N1CCCCN2[C@H](C1)[C@H](c1ccc(-c3ccc(C)cc3)cc1)[C@@H]2CO,n
C/C=C/c1ccc([C@@H]2[C@@H](CN(C)C(=O)CC)N(C(=O)C3CC3)[C@H]2CO)cc1,n
CN1C(=O)c2cc(NC(=O)C3CCOCC3)ccc2OC[C@H]2O[C@H](CC(=O)NCC3CCCCC3)CC[C@H]21,n
CCCNC(=O)N1[C@H](CNC(C)=O)[C@H](c2ccc(C3=CCCC3)cc2)[C@@H]1CO,n
CCS(=O)(=O)N1CC(=O)N2[C@@H](CO)[C@H](c3ccc(C#CCC4CCCC4)cc3)[C@@H]2C1,n
N#C[C@H]1[C@@H](c2ccc(C3=CCCCC3)cc2)[C@@H](CO)N1S(=O)(=O)c1cccc(F)c1,n
CO[C@@H]1CC[C@H]2CCN(C)C(=O)[C@H](C)CN(C)C(=O)c3cc(C#N)ccc3OC[C@H]1O2,n
CCCC(=O)Nc1ccc2c(c1)C(=O)N(C)C[C@H](OC)[C@@H](C)CN(Cc1ccc(F)cc1)[C@H](C)CO2,n
C[C@H]1CN([C@@H](C)CO)C(=O)CCCn2nncc2CO[C@@H]1CN(C)C(=O)c1cc(-c2ccccc2)on1,n
OC[C@@H]1[C@@H](c2ccc(/C=C/c3ccccc3)cc2)[C@H]2CN(Cc3ccncc3)CCCCN12,-5.2
COc1ccc2c3c([nH]c2c1)[C@H](CO)N(C(=O)Nc1ccc(F)cc1)CC31CCN(C(=O)Nc2ccc3c(c2)OCO3)CC1,n
Fc1ccc(-c2ccc(C3[C@@H]4CN(Cc5cccc(F)c5)C[C@H]3N4)cc2)cc1 (stereo not given in full),n
COc1cccc(-c2ccc([C@H]3[C@H](CO)N4C(=O)CN(C(=O)C5CCCCC5)C[C@@H]34)cc2)c1,-5.64
CO[C@@H]1CC[C@@H]2CCN(C)C(=O)CC3(CCCCC3)CN(C)C(=O)c3cc(C#N)ccc3OC[C@H]1O2,n
COCC#Cc1ccc([C@H]2[C@H]3CN(C(=O)c4cccnc4)CC(=O)N3[C@H]2CO)cc1,n
SMILES,IDE exosite inh
N#C[C@H]1N[C@@H](CO)[C@H]1c1ccc(C2=CCCC2)cc1,n
COc1ccc(NC(=O)N2C[C@@H]3[C@H](c4ccccc42)[C@@H](CO)N3Cc2ccccn2)cc1,n
O=C(Nc1ccccc1F)N1CCCCN2[C@H](CO)[C@H](c3ccc(C#Cc4cccnc4)cc3)[C@@H]2C1,-6.83
COc1cccc(C#Cc2ccc([C@H]3[C@@H](CO)N4C(=O)CN(C(=O)Cc5cccnc5)C[C@H]34)cc2)c1,n
O=C(c1cnccn1)N1CC(=O)N2[C@H](C1)[C@H](c1ccc(-c3ccc(F)cc3)cc1)[C@@H]2CO,n
Cc1ccccc1-c1ccc([C@H]2[C@H]3CN(S(=O)(=O)Cc4ccccc4)CCCCN3[C@H]2CO)cc1,n
CO[C@H](CN(C)C(=O)c1ccccc1F)[C@@H](C)CN([C@H](C)CO)S(=O)(=O)c1ccc(F)cc1,n
COc1ccc(C#Cc2ccc([C@@H]3[C@@H](CO)N4CCCCN(C(=O)Nc5ccccc5F)C[C@@H]34)cc2)cc1,n
CC(=O)N1CC(=O)N2[C@H](CO)[C@@H](c3ccc(-c4ccc(C#N)cc4)cc3)[C@H]2C1,n
